The nature of assay [1]: ATG_GLI_CIS: Attagene CIS-FACTORIAL HepG2 Assay for human Zinc Finger Protein GLI1 (AID 2282945). As to conditions: HepG2, Attagene cis-factorial reporter mRNA, GLI element; actives raise or lower the signal. The method, boiled down:
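Bidirectional curve fits relative to DMSO, using reporter mRNA levels from RT-PCR plus capillary electrophoresis. Cells were HepG2 transiently carrying cis-regulated reporter constructs, harvested 24 h after dosing.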

Assay [2] has as its target Bile acid receptor (Homo sapiens) (UniProt Q96RI1). Nature of the assay: ATG_IR1_CIS: Attagene CIS-FACTORIAL HepG2 Assay for human Nuclear Receptor Subfamily 1 Group H Member 4 (NR1H4), IR1 submotif (AID 2282946). As to conditions: IR1 reporter transcription, actives raise or lower the signal. The method, boiled down: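 Cells (human HepG2) carry transiently transfected cis-promoter reporter transcription units. Compounds are incubated 24 h, total RNA is reverse-transcribed and amplified, and labelled fragments are resolved by capillary electrophoresis. Curves use DMSO as baseline.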

Assay [3] is described as follows: ATG_GRE_CIS: Attagene CIS-FACTORIAL HepG2 Assay for human Glucocorticoid Response Elements (GRE) (AID 2282947). As to conditions: HepG2 GRE cis-reporter, Attagene multiplex mRNA; actives raise or lower the signal. The method, boiled down: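 Assay uses human hepatoma HepG2 cells transfected with cis-promoter reporter units, exposed 24 h. mRNA from reporters detected by RT-PCR plus capillary electrophoresis; DMSO serves as negative control and baseline.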

Assay [4] in a line: ATG_ISRE_CIS: Attagene CIS-FACTORIAL HepG2 Assay for human Interferon Regulatory Factor 1 (IRF1) binding to an Interferon-Stimulated Response Element (ISRE) (AID 2282948). As to conditions: HepG2 ISRE cis-reporter (Attagene), mRNA transcription readout; actives raise or lower the signal. In outline:
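Transfected HepG2 (multiple reporter transcription units, cis elements) dosed 24 h. RNA → oligo(dT) RT → PCR → 6-FAM primer extension → HpaI → CE. DMSO = negative control/baseline.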

Assay [5] in a line: ATG_M_32_CIS: Attagene CIS-FACTORIAL HepG2 Assay for M32 Transcription Factor (Internal Marker) (AID 2282949).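 Further: background control marker of the multiplexed CIS panel rather than a real target.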 As to conditions: HepG2 Attagene cis-factorial M32 reporter, mRNA; actives raise or lower the signal. In outline: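 Internal background marker read-out: RT-PCR/capillary electrophoresis fluorescence of reporter transcripts from transiently transfected HepG2 cells after 24 h chemical exposure. Activity fitted bidirectionally relative to DMSO negative control.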

The nature of assay [6]: ATG_M_06_CIS: Attagene CIS-FACTORIAL HepG2 Assay for M06 Transcription Factor (Internal Marker) (AID 2282950). As to conditions: HepG2 Attagene CIS-FACTORIAL M06 internal marker reporter; actives raise or lower the signal. In outline: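 Measured 24 h post-dosing in transiently transfected HepG2 cells, this internal-marker endpoint reports reporter mRNA via RT-PCR with fluorescent primer extension and capillary electrophoresis. DMSO served as negative control and baseline for bidirectional fitting.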

Assay [7] deals with Hypoxia-inducible factor 1-alpha (Homo sapiens) (UniProt Q16665). The assay can be described thus: ATG_HIF1a_CIS: Attagene CIS-FACTORIAL HepG2 Assay for human Hypoxia Inducible Factor 1 (HIF1A) (AID 2282951). As to conditions: HepG2 Attagene cis-factorial HIF1a reporter transcription; actives raise or lower the signal. The method, boiled down: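 Transient MRTU transfection of human HepG2 liver cells, 24 h compound treatment, then total RNA isolation, oligo(dT) reverse transcription, PCR amplification, fluorescent labelling and capillary electrophoresis of reporter fragments. Gain or loss relative to DMSO.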

For assay [8], the target named is Heat shock factor protein 1 (Homo sapiens) (UniProt Q00613). The assay can be described thus: ATG_HSE_CIS: Attagene CIS-FACTORIAL HepG2 Assay for human Heat Shock Transcription Factor 1 (HSE) (AID 2282953). As to conditions: HepG2 HSE cis-reporter, Attagene RNA transcription; actives raise or lower the signal. The method, boiled down:
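Reporter mRNA induction in HepG2 is measured 24 h after dosing, using transiently transfected multiplexed cis-regulated reporter units. Signal comes from capillary electrophoresis of labelled RT-PCR products, with DMSO as negative control.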

Assay [9] in a line: ATG_MRE_CIS: Attagene CIS-FACTORIAL HepG2 Assay for human Metal Responsive Element (MRE) (AID 2282954). As to conditions: HepG2 MRE cis-reporter transcription, Attagene multiplex; actives raise or lower the signal. In outline: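 After a 24 h chemical exposure, transiently transfected HepG2 cells yield RNA whose reporter sequences are amplified, FAM-labelled and sized by capillary electrophoresis. Curves are fitted bidirectionally relative to DMSO.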

Assay [10] can be described thus: ATG_PBREM_CIS: Attagene CIS-FACTORIAL HepG2 Assay for human Phenobarbital-responsive Enhancer Module (PBREM) (AID 2282955). As to conditions: HepG2 PBREM cis-reporter, Attagene multiplexed transcription; actives raise or lower the signal. The method, boiled down: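 Endogenous transcription factors in human liver HepG2 cells drive a PBREM cis-element reporter, whose transcript level after 24 h treatment is quantified by RT-PCR with capillary electrophoresis; activity fitted in both directions against DMSO.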

Assay [11] concerns the target Paired box protein Pax-6 (Homo sapiens) (UniProt P26367). The assay can be described thus: ATG_Pax6_CIS: Attagene CIS-FACTORIAL HepG2 Assay for human Paired Box 6 (PAX6) (AID 2282956). As to conditions: HepG2 CIS-FACTORIAL PAX6 reporter transcription, RNA readout; actives raise or lower the signal. The method, boiled down: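 Transient MRTU transfection of HepG2 → compound exposure 24 h → TriZol RNA, oligo(dT) RT → PCR, 6-FAM primer extension, HpaI cut → capillary electrophoresis; activity fitted both directions against DMSO.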

Assay [12] is described as follows: ATG_PPRE_CIS: Attagene CIS-FACTORIAL HepG2 Assay for human Peroxisome Proliferator-activated Response Element (PPRE) (AID 2282958). As to conditions: HepG2 PPRE cis-element reporter, Attagene transcription factor profiling; actives raise or lower the signal. In outline: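 HepG2, transient MRTU transfection (cis promoter elements, endogenous TFs). 24 h dosing. RNA → oligo(dT) RT → PCR → 6-FAM primer extension → HpaI digest → CE. Bidirectional fit vs DMSO.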

The nature of assay [13]: ATG_RORE_CIS: Attagene CIS-FACTORIAL HepG2 Assay for human RAR-related Orphan Receptor Element (RORE) (AID 2282959). As to conditions: HepG2 Attagene cis-factorial RORE reporter, mRNA; actives raise or lower the signal. In outline: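 Transient MRTU transfection of human HepG2 liver cells (FuGene 6); 24 h compound exposure; TriZol RNA, oligo(dT) RT, PCR, FAM labeling, HpaI cut, CE fragment analysis. DMSO = negative control/baseline.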

The nature of assay [14]: ATG_Sox_CIS: Attagene CIS-FACTORIAL HepG2 Assay for human SRY-box transcription factor (SOX) (AID 2282960). As to conditions: HepG2 Attagene cis-factorial SOX reporter, mRNA; actives raise or lower the signal. The method, boiled down: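 Endogenous factor activity in human liver HepG2 cells carrying transfected cis-regulated reporter units. RNA taken 24 h post-dose, reverse-transcribed, PCR-amplified and sized by capillary electrophoresis. Gain or loss of signal fitted relative to DMSO.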

The target in assay [15] is Transcription factor Sp1 (Homo sapiens) (UniProt P08047). Nature of the assay: ATG_Sp1_CIS: Attagene CIS-FACTORIAL HepG2 Assay for human Specificity Protein 1 (Sp1) (AID 2282961). As to conditions: HepG2 Sp1 cis-reporter transcription, actives raise or lower the signal. The method, boiled down:
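Transient MRTU-transfected HepG2, 24 h compound exposure. Total RNA → oligo(dT) RT → PCR of reporter → 6-FAM primer extension → HpaI digest → CE. Endpoint fitted both directions vs DMSO.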

Assay [16] in a line: ATG_SREBP_CIS: Attagene CIS-FACTORIAL HepG2 Assay for human Sterol Regulatory Element Binding (SREBP) (AID 2282962). As to conditions: HepG2 Attagene cis-factorial SREBP reporter, mRNA; actives raise or lower the signal. In outline: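 Transfected HepG2 (cis-regulated reporter library, endogenous TFs) → compound 24 h → total RNA → oligo(dT) RT → reporter-specific PCR → FAM primer extension, HpaI cut → CE fluorescence. Fit bidirectional vs DMSO.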

For assay [17], the target named is Signal transducer and activator of transcription 3 (Homo sapiens) (UniProt P40763). Nature of the assay: ATG_STAT3_CIS: Attagene CIS-FACTORIAL HepG2 Assay for human Signal Transducer and Activator of Transcription 3 (STAT3) (AID 2282963). As to conditions: HepG2, Attagene cis-factorial STAT3 reporter transcription; actives raise or lower the signal. In outline: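 After a 24 h compound incubation, total RNA from MRTU-transfected HepG2 cells was converted to cDNA and reporter sequences PCR-amplified, labelled and profiled by capillary electrophoresis. Gain and loss of signal were referenced to DMSO.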

Assay [18] can be described thus: ATG_TA_CIS: Attagene CIS-FACTORIAL HepG2 Assay for human TA Basal Promoter (AID 2282964). As to conditions: HepG2 Attagene CIS-factorial TA basal promoter reporter; actives raise or lower the signal. The method, boiled down: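 Cis-factorial format in HepG2: reporters report endogenous factors, not chimeric Gal4 fusions. After 24 h treatment, reporter transcripts were measured by RT-PCR-capillary electrophoresis fluorescence, analysed bidirectionally versus DMSO.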

Assay [19] has as its target Hepatocyte nuclear factor 6 (Homo sapiens) (UniProt Q9UBC0). Nature of the assay: ATG_HNF6_CIS: Attagene CIS-FACTORIAL HepG2 Assay for human Hepatocyte Nuclear Factor 6 (HNF6) (AID 2282952). As to conditions: HepG2 Attagene cis-factorial HNF6 reporter transcription; actives raise or lower the signal. In outline: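 Transiently transfected HepG2 cells expressing cis-regulated reporter transcription units were exposed to chemical for 24 h in a 24-well format. Reporter transcript abundance was determined by fluorescence capillary electrophoresis.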

A short description of assay [20]: ATG_PXRE_CIS: Attagene CIS-FACTORIAL HepG2 Assay for human Pregnane X Receptor Element (PXRE) (AID 2282957). As to conditions: HepG2 Attagene CIS-FACTORIAL PXRE reporter, mRNA; actives raise or lower the signal. In outline:
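Cis-element reporter mRNA in human hepatoma HepG2 cells is measured 24 h post-dosing by RT-PCR, primer-extension labeling and capillary electrophoresis; gain or loss of signal is fitted relative to DMSO.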

SMILES strings stand for the structures. Calls of active or inactive are those of the source. How the source made its calls: active means hit-call score of the fitted dose curve at least 0.9, where 1 is the maximum; inactive means score below 0.9.

The source of these data is PubChem BioAssay (EPA / NIEHS).

Hypoxia-inducible factor 1-alpha (Homo sapiens), sequence (Q16665 whole entry, looked up, the tested form may be a part): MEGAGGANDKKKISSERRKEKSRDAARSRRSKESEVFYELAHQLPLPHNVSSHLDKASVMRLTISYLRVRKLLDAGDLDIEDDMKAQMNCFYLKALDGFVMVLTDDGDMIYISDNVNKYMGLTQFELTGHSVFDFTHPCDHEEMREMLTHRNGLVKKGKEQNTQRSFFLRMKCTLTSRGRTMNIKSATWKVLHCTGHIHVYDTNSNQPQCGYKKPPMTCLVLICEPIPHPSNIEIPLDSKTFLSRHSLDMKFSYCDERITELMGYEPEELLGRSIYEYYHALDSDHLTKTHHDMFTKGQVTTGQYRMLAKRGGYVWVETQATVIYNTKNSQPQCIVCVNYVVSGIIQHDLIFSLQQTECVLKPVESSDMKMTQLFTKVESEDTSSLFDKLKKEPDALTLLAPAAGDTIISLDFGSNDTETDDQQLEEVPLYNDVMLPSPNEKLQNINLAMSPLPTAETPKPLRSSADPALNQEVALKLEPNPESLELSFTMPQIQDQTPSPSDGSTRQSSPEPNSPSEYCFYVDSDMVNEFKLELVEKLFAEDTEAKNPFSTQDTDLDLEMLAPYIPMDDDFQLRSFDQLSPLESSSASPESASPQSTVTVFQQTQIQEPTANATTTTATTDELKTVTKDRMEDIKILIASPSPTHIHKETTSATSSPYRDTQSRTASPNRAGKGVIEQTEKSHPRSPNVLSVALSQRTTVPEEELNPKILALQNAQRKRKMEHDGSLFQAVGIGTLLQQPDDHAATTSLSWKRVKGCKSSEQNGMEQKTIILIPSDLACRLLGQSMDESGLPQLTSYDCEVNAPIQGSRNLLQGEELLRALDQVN
Signal transducer and activator of transcription 3 (Homo sapiens), sequence (P40763 whole entry, looked up): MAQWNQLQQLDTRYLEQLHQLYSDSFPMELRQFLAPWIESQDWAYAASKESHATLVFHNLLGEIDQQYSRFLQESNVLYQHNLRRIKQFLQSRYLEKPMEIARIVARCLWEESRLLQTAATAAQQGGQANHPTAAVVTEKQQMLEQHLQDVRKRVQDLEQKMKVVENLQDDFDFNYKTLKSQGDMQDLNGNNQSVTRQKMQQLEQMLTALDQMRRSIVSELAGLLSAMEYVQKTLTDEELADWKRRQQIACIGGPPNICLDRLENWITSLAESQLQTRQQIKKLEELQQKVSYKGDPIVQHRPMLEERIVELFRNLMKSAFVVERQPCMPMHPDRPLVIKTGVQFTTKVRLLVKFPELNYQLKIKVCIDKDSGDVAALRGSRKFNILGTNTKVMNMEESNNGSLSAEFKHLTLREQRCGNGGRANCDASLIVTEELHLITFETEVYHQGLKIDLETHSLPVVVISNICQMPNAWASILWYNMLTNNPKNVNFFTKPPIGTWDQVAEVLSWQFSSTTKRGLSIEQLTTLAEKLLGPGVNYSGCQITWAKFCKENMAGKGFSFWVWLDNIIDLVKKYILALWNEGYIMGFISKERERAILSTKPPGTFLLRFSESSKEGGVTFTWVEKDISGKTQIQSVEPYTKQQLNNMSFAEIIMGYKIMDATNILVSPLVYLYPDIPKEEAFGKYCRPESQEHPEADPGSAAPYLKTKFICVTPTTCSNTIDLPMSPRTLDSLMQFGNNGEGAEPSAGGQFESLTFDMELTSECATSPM
Transcription factor Sp1 (Homo sapiens), sequence (P08047 whole entry, looked up): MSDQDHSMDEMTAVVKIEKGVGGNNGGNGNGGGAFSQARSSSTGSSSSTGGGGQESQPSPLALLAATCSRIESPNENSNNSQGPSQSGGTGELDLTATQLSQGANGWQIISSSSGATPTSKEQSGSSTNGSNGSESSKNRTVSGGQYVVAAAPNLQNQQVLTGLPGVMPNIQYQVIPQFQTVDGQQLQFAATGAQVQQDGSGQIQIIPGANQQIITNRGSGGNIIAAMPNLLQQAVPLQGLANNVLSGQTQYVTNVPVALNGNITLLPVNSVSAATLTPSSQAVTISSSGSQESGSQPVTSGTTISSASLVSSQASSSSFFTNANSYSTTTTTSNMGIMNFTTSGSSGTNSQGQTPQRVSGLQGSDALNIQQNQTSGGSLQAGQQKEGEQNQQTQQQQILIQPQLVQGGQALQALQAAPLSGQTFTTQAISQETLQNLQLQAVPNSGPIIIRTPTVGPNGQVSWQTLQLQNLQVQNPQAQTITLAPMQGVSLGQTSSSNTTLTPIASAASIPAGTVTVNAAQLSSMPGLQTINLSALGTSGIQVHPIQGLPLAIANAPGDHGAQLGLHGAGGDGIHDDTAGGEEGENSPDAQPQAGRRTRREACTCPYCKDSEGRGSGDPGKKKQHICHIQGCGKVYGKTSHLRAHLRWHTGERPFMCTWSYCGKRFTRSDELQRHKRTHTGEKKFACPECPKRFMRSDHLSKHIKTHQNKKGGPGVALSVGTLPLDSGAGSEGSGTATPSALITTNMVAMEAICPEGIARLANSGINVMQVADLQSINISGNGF
Bile acid receptor (Homo sapiens), sequence (Q96RI1 whole entry, looked up, the tested form may be a part): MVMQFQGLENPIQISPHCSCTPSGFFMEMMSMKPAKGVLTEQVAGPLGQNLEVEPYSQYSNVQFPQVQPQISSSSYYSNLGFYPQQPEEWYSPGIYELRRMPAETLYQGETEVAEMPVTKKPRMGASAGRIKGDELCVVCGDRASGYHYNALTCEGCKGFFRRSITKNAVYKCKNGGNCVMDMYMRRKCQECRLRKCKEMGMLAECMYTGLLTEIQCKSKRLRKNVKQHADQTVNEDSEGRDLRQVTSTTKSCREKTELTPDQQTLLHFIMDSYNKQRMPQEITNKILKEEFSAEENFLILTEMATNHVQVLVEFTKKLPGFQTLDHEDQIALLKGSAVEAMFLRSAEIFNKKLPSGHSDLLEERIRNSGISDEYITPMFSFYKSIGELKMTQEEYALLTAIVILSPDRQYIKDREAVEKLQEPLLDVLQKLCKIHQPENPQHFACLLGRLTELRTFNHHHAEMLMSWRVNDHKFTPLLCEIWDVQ
Paired box protein Pax-6 (Homo sapiens), sequence (P26367 whole entry, looked up): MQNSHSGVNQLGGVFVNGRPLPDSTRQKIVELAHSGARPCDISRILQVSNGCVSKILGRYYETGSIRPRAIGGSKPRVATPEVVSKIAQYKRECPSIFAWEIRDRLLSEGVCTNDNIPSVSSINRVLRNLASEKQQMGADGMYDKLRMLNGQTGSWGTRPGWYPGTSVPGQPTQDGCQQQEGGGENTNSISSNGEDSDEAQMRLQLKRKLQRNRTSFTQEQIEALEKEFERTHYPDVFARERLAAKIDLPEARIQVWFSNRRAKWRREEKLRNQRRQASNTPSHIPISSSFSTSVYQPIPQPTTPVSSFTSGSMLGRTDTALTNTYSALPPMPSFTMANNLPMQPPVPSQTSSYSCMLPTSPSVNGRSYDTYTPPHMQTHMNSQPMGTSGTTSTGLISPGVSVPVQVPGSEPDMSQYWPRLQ
Heat shock factor protein 1 (Homo sapiens), sequence (Q00613 whole entry, looked up): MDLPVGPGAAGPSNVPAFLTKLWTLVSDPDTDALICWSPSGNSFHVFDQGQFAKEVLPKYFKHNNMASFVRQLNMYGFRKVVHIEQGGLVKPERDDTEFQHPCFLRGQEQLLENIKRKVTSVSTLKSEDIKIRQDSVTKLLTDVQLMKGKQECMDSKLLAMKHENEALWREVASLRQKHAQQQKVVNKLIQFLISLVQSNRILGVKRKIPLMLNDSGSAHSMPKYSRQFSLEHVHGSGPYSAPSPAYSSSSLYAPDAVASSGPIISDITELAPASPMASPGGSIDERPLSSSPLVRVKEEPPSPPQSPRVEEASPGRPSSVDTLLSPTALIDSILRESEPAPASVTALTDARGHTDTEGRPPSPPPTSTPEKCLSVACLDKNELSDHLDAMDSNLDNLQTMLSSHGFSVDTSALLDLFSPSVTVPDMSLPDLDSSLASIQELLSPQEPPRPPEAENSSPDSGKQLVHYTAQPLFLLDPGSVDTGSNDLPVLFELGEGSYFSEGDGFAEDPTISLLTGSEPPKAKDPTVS
Hepatocyte nuclear factor 6 (Homo sapiens), sequence (Q9UBC0 whole entry, looked up): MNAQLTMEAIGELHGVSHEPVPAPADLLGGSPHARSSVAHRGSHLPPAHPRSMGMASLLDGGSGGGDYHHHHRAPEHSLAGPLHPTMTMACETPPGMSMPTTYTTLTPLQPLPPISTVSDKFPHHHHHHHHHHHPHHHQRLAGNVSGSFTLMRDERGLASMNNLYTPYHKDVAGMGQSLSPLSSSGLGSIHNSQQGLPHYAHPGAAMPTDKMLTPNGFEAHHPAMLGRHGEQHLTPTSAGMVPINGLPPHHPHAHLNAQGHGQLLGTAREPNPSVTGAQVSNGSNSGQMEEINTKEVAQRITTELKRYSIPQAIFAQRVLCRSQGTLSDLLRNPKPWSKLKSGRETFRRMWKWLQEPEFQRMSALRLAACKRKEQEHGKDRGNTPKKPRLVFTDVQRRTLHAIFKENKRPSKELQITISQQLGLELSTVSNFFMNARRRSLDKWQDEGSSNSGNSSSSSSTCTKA

By AC50 is commonly meant the concentration giving half of the maximal activity seen. With `CN[C@H]1CC[C@@H](c2ccc(Cl)c(Cl)c2)c2ccc(S(N)(=O)=O)cc21`, the compound was called inactive in assay [1], in [2], in assay [3], in assay [4], in assay [5] and in assay [6]. For the same compound, the call in assay [7], in [8], in assay [9], in assay [10], in assay [11] and in assay [12] was inactive. Moreover, the result in [13], in assay [14], in assay [15], in assay [17] and in assay [18] was inactive. The AC50 in assay [16] is 3.7 µM (active).

`O=C(O)CCCCC(=O)O`: the call in [1], in assay [2], in assay [3], in assay [4], in assay [5] and in assay [6] was inactive. Besides, the call in assay [7], in [19], in assay [9], in assay [10], in assay [11] and in assay [12] was inactive. Also, the outcome in [13], in assay [14], in assay [15], in assay [16], in assay [17] and in [18] was inactive. The AC50 in assay [20] was 55 µM (active).

For `Cc1ccccc1Cl`, the call in assay [1], in [2], in assay [3], in assay [4], in assay [5] and in assay [6] was inactive. Also, the compound was called inactive in assay [7], in assay [8], in assay [9], in assay [10], in assay [11] and in [12]. Besides, the result in assay [13], in assay [14], in [15], in [16], in [17] and in assay [18] was inactive.
